From ChEMBL document CHEMBL2218924, “A broad activity screen in support of a chemogenomic map for kinase signalling research and drug discovery” (Biochem J, 2013)

Assays:
[1] = molecular target: T1, Ephrin type-B receptor 1 (Homo sapiens) (UniProt P54762); conditions: at 10 µM
T1 sequence (whole entry): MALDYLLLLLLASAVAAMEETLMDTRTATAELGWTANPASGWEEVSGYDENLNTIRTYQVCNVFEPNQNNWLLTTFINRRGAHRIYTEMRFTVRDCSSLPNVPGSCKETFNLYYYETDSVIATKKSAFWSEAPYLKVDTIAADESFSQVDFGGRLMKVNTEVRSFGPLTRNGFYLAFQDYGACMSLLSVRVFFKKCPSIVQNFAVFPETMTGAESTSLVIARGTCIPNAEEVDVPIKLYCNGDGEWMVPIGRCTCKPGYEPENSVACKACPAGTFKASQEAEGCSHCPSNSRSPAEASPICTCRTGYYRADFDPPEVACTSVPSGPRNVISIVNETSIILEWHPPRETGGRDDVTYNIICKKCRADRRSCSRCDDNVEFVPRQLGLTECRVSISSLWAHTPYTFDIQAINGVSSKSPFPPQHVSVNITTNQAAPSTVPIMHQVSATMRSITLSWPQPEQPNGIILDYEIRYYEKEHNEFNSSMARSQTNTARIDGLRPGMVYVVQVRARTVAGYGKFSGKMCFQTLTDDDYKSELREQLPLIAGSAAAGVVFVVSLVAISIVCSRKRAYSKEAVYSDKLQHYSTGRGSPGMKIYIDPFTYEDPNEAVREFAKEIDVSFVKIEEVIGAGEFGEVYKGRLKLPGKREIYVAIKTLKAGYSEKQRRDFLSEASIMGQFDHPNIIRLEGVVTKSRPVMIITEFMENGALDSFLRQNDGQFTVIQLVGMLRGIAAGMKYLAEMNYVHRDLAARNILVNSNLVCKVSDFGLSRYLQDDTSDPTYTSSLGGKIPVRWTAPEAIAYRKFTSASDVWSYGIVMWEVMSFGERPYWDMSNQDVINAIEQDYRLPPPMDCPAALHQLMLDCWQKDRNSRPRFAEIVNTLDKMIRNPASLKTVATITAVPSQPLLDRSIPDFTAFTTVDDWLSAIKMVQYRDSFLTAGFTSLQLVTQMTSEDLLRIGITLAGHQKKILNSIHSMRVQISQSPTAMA

[2] = molecular target: T2, Ephrin type-B receptor 2 (Homo sapiens) (UniProt P29323); conditions: at 1 µM
T2 sequence (whole entry): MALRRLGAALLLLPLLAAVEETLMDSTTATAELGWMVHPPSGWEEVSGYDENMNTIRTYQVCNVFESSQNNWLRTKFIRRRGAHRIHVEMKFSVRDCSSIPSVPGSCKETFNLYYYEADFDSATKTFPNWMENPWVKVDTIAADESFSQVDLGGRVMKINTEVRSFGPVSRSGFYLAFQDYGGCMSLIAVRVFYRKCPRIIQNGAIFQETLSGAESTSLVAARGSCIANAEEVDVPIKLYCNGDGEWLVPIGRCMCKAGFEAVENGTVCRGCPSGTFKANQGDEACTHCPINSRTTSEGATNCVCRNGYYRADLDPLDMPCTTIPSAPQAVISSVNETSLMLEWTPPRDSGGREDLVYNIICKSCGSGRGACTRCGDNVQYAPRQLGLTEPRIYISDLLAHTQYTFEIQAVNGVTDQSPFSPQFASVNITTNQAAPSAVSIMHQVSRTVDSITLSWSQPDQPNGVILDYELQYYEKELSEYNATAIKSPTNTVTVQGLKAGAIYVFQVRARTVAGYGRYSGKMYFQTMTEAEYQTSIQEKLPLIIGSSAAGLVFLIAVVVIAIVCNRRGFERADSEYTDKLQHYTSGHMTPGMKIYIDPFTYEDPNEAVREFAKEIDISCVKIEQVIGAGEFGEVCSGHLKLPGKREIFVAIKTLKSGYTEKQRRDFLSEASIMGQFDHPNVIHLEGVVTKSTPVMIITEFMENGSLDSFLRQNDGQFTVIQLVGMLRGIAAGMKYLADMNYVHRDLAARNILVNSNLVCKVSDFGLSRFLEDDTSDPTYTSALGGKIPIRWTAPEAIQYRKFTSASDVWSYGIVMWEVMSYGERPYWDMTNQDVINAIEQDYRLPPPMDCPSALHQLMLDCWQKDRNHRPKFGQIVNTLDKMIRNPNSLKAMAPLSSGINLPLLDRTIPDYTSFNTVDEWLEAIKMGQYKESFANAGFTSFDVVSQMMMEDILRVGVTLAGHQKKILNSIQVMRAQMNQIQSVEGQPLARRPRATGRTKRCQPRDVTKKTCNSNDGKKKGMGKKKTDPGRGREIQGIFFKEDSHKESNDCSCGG

[3] = molecular target: T2, Ephrin type-B receptor 2 (Homo sapiens); conditions: at 10 µM
[4] = molecular target: T3, Ephrin type-B receptor 3 (Homo sapiens) (UniProt P54753); conditions: at 1 µM
T3 sequence (whole entry): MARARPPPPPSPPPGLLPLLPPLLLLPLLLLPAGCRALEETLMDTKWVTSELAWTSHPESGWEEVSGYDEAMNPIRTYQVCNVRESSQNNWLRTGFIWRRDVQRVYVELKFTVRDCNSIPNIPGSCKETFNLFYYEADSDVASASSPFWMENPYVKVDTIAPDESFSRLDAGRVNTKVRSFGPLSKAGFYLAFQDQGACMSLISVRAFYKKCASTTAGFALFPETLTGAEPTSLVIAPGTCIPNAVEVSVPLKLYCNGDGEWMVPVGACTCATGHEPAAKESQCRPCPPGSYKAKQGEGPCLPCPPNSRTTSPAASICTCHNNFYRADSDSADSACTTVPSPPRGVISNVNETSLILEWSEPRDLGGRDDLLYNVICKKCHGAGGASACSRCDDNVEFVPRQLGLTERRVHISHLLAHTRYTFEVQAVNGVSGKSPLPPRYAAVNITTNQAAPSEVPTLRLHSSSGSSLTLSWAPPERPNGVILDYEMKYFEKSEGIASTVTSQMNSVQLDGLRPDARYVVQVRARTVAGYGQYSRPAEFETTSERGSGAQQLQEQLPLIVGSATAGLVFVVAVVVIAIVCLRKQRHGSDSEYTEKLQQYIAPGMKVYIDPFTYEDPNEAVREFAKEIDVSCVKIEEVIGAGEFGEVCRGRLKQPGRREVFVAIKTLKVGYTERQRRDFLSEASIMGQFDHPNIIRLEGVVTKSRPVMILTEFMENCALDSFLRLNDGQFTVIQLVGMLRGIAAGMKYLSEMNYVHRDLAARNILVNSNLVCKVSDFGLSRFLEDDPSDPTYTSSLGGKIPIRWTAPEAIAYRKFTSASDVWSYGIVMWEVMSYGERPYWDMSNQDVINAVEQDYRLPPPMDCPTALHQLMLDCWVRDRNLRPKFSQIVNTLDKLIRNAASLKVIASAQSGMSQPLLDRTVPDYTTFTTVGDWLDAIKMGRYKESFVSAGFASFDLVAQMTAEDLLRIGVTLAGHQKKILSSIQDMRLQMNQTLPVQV

[5] = molecular target: T3, Ephrin type-B receptor 3 (Homo sapiens); conditions: at 10 µM
[6] = molecular target: T4, Ephrin type-B receptor 4 (Homo sapiens) (UniProt P54760); conditions: at 1 µM
T4 sequence (whole entry): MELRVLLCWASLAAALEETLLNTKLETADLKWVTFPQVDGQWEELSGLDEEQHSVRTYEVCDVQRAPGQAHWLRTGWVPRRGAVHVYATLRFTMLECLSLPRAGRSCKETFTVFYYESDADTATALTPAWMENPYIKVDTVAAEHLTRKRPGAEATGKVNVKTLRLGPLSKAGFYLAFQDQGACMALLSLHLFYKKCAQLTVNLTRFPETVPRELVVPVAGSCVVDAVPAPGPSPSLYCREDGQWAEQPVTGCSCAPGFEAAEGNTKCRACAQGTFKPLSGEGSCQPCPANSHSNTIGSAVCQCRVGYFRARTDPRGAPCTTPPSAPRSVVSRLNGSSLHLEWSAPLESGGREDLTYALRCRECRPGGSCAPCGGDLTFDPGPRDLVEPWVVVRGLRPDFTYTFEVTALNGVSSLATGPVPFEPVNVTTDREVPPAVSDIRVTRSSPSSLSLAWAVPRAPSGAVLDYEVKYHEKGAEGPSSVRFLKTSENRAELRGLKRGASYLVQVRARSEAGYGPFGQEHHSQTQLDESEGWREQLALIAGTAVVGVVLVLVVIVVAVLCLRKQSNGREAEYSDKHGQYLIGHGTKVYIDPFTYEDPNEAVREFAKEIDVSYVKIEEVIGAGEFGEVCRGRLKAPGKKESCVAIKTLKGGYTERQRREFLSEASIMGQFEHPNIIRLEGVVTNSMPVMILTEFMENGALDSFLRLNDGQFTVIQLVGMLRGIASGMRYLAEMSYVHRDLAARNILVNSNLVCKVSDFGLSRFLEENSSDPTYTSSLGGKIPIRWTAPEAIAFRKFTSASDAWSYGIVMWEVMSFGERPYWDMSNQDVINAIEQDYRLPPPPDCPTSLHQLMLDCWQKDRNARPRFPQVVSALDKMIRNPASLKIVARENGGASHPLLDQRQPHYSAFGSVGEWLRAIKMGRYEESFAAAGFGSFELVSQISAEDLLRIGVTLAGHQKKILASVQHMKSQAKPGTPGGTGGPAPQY

[7] = molecular target: T4, Ephrin type-B receptor 4 (Homo sapiens); conditions: at 10 µM
[8] = molecular target: Receptor tyrosine-protein kinase erbB-4 (Homo sapiens) (UniProt Q15303); conditions: at 1 µM
[9] = molecular target: Receptor tyrosine-protein kinase erbB-4 (Homo sapiens) (UniProt Q15303); conditions: at 10 µM
[10] = molecular target: Focal adhesion kinase 1 (Homo sapiens) (UniProt Q05397); conditions: at 1 µM
Sequence of Focal adhesion kinase 1 (Homo sapiens) (Q05397 2-1052 limits assumed): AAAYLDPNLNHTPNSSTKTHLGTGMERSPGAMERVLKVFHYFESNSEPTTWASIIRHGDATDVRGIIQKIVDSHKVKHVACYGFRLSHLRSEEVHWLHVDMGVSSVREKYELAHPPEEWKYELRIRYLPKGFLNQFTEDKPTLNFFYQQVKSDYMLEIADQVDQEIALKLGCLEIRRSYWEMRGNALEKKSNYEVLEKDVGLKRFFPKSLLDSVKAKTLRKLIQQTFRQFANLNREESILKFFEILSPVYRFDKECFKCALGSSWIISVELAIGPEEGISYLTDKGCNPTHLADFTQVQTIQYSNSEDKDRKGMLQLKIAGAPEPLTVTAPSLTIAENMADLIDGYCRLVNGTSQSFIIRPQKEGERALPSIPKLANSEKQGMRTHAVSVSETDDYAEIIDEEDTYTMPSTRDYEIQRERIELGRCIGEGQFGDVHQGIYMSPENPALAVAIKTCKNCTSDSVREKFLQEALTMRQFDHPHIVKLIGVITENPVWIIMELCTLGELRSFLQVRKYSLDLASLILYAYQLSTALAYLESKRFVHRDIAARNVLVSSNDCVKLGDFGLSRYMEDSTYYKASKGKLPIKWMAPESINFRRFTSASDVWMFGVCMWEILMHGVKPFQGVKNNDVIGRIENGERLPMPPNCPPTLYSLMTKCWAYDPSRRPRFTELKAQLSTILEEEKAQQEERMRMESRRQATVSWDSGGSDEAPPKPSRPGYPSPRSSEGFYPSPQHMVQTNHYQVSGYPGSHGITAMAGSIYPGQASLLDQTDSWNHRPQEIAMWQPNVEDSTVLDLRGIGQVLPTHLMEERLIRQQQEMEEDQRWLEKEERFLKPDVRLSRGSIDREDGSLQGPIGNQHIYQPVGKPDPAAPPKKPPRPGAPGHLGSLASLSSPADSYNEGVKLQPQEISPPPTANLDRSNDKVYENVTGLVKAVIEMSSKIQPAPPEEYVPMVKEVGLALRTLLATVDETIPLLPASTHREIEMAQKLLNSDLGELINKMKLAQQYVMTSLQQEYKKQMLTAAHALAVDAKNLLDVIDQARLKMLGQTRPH

Sequence of Receptor tyrosine-protein kinase erbB-4 (Homo sapiens) (Q15303 whole entry): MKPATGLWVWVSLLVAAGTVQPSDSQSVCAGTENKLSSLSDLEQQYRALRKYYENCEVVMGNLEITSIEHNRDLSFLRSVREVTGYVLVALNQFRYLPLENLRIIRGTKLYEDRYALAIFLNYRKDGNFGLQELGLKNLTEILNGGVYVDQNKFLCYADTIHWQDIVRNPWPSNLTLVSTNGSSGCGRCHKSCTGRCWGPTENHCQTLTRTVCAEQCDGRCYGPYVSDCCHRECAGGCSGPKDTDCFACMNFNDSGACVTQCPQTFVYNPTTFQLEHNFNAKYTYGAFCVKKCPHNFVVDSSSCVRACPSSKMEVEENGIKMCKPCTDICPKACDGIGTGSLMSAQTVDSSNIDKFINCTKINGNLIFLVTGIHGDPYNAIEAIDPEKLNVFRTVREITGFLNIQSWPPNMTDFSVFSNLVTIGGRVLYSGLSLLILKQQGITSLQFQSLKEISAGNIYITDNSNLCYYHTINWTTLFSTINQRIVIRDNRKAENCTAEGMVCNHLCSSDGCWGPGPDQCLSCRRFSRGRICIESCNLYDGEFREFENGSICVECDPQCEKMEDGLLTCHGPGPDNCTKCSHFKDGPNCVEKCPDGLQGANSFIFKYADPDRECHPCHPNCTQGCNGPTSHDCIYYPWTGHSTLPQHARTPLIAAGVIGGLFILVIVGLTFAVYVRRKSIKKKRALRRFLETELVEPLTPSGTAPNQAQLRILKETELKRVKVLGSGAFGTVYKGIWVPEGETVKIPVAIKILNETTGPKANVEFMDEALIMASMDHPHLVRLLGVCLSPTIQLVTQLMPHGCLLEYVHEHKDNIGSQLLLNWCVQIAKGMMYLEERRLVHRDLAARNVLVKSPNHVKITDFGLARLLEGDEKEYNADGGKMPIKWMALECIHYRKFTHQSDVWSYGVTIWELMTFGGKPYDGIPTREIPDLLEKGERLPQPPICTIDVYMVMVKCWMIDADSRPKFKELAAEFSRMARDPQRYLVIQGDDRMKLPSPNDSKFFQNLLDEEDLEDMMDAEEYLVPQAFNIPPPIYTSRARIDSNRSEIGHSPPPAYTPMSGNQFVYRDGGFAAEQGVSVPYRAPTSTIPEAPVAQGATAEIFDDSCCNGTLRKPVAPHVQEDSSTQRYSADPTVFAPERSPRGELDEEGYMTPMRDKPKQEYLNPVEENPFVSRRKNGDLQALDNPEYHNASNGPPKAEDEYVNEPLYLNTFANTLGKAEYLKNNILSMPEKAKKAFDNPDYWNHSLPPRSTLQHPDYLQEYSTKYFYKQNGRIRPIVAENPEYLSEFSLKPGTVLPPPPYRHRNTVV

O=C1NC(=O)/C(=C\c2ccc3nccnc3c2)S1
residual activity [1]: 96%
residual activity [2]: 98%
residual activity [3]: 119%
residual activity [4]: 113% (inactive)
residual activity [5]: 104%
residual activity [6]: 95%
residual activity [7]: 111%
residual activity [8]: 88%
residual activity [9]: 92%
residual activity [10]: 90%
